# Experiments:
# Assay in all cases: DAPPL (digital affinity profiling via proximity ligation, sequencing); 10 mM Tris-HCl pH 7.5, 50 mM NaCl, 1 mM DTT, 4% glycerol, room temperature, 30 min; GST-TFs on glutathione beads, 16-mer random dsDNA library, 0.1% formaldehyde crosslink after washing; high values mean tight binding
# Conditions in all cases: protein: recombinant; tags: N-terminal GST; dsDNA, one strand shown
# FLI1 = molecular target: T1, FLI1 (Homo sapiens, UniProt Q01543 1-452)
# T1 sequence: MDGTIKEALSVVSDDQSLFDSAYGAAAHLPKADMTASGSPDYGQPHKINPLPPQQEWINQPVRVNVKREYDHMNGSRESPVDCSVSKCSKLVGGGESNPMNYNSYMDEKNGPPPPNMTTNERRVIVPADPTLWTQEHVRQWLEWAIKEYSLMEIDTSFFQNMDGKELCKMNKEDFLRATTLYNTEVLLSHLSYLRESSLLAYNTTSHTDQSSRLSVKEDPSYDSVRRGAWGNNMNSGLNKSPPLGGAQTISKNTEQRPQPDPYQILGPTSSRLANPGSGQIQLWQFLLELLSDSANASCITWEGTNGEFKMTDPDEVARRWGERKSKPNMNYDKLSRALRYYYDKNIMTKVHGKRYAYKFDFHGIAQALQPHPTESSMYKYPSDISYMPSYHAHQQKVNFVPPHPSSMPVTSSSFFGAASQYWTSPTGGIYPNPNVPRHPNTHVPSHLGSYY
# Outline: (§1)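 A tag-only sample was pooled with DNA-barcoded human transcription factors that had been expressed in yeast as GST fusions and captured on glutathione beads. The pools were incubated for 30 min at room temperature with 200 nmole of a random double-stranded 16-mer DNA library in Tris/NaCl/DTT/glycerol buffer, then washed, crosslinked with 0.1% formaldehyde, proximity-ligated (BsaI/T4 ligase, 1 h, 37 °C), PCR-amplified and sequenced on an Illumina NextSeq500. Binding signal is each hexamer's read frequency for a factor divided by its frequency for the tag-only sample.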
# ELK1 = molecular target: T2, ELK1 (Homo sapiens, UniProt P19419 1-428)
# T2 sequence: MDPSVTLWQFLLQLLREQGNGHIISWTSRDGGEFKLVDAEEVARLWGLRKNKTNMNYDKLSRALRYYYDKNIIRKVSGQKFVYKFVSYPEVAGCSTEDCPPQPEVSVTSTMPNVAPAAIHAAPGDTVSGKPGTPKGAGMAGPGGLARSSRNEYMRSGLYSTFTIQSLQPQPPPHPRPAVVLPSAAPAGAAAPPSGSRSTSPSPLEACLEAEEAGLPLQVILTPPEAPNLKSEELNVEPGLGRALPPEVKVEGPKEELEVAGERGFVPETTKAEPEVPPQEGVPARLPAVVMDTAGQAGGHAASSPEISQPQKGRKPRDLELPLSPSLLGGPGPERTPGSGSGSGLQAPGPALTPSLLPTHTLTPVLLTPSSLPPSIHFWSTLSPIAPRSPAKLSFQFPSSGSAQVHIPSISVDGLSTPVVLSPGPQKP
# Outline: as §1
# GABPA = molecular target: T3, GABPA (Homo sapiens, UniProt Q06546 1-454)
# T3 sequence: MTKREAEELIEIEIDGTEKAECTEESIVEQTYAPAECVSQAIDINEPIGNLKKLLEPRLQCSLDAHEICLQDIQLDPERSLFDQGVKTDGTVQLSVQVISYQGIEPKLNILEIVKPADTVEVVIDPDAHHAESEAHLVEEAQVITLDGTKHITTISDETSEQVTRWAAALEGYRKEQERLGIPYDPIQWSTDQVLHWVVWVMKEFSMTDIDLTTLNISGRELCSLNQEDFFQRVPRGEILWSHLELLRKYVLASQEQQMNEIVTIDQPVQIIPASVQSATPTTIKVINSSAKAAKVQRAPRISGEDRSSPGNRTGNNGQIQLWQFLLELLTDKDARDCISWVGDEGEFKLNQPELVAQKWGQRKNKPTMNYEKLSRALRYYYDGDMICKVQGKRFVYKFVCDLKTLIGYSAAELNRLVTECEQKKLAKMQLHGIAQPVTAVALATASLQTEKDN
# Outline: as §1
# ERG = molecular target: T4, ERG (Homo sapiens, UniProt P11308 1-479)
# T4 sequence: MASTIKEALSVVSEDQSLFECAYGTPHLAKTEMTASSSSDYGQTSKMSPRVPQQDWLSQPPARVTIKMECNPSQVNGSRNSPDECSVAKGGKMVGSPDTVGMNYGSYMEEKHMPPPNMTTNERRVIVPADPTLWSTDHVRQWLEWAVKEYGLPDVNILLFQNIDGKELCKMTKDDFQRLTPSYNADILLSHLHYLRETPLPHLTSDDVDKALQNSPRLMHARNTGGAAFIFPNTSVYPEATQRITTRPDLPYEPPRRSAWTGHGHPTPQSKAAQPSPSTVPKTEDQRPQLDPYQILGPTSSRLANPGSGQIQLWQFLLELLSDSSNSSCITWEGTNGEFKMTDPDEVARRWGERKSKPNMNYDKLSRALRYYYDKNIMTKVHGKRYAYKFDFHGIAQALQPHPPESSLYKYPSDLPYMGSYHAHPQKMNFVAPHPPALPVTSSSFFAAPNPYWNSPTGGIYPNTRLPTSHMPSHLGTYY
# Outline: as §1
# ELF1 = ELF1 (Homo sapiens, UniProt P32519 1-619)
# Outline: as §1
# EHF = molecular target: T5, EHF (Homo sapiens, UniProt Q9NZC4 1-300)
# T5 sequence: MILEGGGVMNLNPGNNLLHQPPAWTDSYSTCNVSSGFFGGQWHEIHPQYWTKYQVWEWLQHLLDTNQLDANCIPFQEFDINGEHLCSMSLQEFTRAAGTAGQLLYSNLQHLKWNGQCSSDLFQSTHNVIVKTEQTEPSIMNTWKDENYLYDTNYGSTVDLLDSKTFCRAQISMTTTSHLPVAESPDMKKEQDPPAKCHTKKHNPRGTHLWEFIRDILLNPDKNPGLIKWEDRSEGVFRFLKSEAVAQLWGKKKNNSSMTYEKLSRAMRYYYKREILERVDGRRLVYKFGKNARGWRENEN
# Outline: as §1
# SPI1 = SPI1 (Homo sapiens, UniProt P17947 1-270)
# Outline: as §1
# SPIB = SPIB (Homo sapiens, UniProt Q01892 1-262)
# Outline: as §1
# ELK3 = molecular target: T6, ELK3 (Homo sapiens, UniProt P41970 1-407)
# T6 sequence: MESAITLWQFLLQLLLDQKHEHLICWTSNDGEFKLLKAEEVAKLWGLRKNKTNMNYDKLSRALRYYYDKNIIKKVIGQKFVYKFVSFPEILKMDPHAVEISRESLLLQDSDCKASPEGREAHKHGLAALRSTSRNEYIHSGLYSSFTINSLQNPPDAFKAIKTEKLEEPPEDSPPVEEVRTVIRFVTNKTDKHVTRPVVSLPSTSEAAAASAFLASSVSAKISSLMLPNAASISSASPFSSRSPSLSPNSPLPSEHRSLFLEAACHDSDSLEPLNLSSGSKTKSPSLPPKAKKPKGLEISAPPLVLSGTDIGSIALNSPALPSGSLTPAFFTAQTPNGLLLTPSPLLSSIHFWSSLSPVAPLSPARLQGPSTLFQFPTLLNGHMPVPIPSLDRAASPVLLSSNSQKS
# Outline: as §1
# SPIB, sequence (Q01892 whole entry): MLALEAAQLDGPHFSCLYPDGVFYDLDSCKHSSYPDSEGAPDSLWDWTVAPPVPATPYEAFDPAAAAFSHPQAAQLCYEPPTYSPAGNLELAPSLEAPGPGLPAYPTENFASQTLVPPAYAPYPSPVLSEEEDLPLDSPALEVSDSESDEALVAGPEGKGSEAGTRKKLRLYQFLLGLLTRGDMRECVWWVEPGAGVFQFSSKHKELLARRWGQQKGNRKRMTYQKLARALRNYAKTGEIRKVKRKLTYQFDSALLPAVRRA
# ELF1, sequence (P32519 whole entry): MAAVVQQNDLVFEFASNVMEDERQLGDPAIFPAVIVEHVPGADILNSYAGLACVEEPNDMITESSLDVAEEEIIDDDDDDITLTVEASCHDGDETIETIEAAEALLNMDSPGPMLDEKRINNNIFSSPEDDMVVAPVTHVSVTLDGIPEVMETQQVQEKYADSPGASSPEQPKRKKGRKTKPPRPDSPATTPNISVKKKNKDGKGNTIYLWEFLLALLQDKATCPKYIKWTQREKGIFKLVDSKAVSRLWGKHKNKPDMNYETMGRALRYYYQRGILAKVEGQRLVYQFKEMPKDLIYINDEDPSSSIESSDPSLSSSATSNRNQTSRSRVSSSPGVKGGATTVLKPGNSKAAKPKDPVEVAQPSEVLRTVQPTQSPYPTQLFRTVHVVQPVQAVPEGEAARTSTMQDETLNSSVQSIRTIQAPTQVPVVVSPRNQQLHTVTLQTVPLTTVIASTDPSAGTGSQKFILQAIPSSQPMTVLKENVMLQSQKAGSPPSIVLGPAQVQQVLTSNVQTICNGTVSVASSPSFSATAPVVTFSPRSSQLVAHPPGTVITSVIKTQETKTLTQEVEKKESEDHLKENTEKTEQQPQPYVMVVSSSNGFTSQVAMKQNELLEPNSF
sequence,measurement,setting,value
TAAAGT,binding signal,FLI1,"1.22 fold enrichment (6-mer frequency, TF over GST control)"
same,binding signal,ELK1,"1.14 fold enrichment (6-mer frequency, TF over GST control)"
same,binding signal,GABPA,"1.24 fold enrichment (6-mer frequency, TF over GST control)"
same,binding signal,ERG,"1.17 fold enrichment (6-mer frequency, TF over GST control)"
same,binding signal,ELF1,"1.18 fold enrichment (6-mer frequency, TF over GST control)"
same,binding signal,EHF,"1.18 fold enrichment (6-mer frequency, TF over GST control)"
same,binding signal,SPI1,"1.21 fold enrichment (6-mer frequency, TF over GST control)"
same,binding signal,SPIB,"1.11 fold enrichment (6-mer frequency, TF over GST control)"
same,binding signal,ELK3,"1.38 fold enrichment (6-mer frequency, TF over GST control)"
